Molecules are shown by their SMILES. Hit rate of the full screen: of about 360,000 compounds, about 2,100 (0.58%) were called active. Shown is part of a subset that was picked to be rich in actives. Values without a mark were called inactive. No stated cut-off is given here; in the data, active means inhibition above about 36%; inactive means the rest.

The target in this assay is NEDD8-conjugating enzyme Ubc12 (Homo sapiens) + NEDD8-activating enzyme E1 regulatory subunit (Homo sapiens) (UniProt P61081+Q13564). As to the kind of experiment: NEDD8 transfer onto cullin, blockade – biochemical, TR-FRET, uHTS, NAE and Ubc12, primary screen (AID 651699). The conditions noted are these: TR-FRET cullin neddylation, at 25 µM, active compounds read high. Background: Time-resolved FRET reads energy transfer from a long-lived donor to a nearby acceptor.
NEDD8-conjugating enzyme Ubc12 (Homo sapiens) + NEDD8-activating enzyme E1 regulatory subunit (Homo sapiens), sequence (P61081 whole entry, looked up): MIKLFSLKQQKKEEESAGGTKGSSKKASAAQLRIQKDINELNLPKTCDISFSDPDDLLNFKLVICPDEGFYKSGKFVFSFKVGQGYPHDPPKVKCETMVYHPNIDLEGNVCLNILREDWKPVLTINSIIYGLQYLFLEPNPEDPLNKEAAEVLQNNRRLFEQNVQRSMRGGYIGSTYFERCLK
NEDD8-conjugating enzyme Ubc12 (Homo sapiens) + NEDD8-activating enzyme E1 regulatory subunit (Homo sapiens), sequence (Q13564 whole entry, looked up): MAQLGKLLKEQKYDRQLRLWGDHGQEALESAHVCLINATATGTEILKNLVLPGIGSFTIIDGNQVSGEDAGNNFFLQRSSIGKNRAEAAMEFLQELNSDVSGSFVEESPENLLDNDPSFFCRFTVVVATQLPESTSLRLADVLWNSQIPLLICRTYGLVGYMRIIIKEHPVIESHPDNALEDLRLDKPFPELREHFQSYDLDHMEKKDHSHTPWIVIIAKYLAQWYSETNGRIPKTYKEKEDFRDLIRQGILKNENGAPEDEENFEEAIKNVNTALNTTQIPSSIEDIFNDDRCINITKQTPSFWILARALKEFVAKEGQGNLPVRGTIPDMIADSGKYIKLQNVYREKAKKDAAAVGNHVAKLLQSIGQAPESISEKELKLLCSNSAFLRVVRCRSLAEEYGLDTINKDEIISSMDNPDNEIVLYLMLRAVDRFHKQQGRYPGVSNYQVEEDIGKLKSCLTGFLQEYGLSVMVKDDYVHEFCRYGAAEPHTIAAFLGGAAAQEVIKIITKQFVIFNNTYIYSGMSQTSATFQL
As usually defined, the inhibition is the drop in the measured response relative to a control, in per cent. As for `CCOC(=O)c1cc(C)sc1NC(=O)C1CCC1`, the inhibition is -7.86%.

As to `CC[C@]12c3[nH]c4ccc(Cl)cc4c3CCN1C(=O)[C@@H](CC(=O)NCCCOC)C[C@@H]2C(=O)N1CCN(C(=O)c2ccco2)CC1`, the inhibition is 3.68%.

In the case of `Cc1ccc(NC(=O)CN(C)C(=O)COC(=O)C(C)(C)Oc2ccc(Cl)cc2)cc1`, the inhibition is 9.98%.

As for `Cc1cccc(N2CCN(C(=O)CN(C)S(=O)(=O)c3ccc4c(c3)CCC(=O)N4)CC2)c1C`, the inhibition is 4.09%.

For the compound `CN(C)c1ccnc2sc(C(=O)c3ccccc3)c(N)c12`, the inhibition was 42.8% (active).

In the case of `O=C(CN1C(=O)CC(c2ccccc2)=Nc2ccccc21)NC1CCCCC1`, the inhibition is -13.9%.

Consider `CCOc1ccc2ccccc2c1/C=N/NC(=O)c1c(C)cc(C)[nH]c1=O`, for which the inhibition was -12.9%.

As to `Cc1sc2c(c1C)c(=O)n(-c1ccccc1)c1nncn21`, the inhibition was -4.64%.

With `CCCCCN(C(=O)NC(=O)Nc1ccccc1C)S(C)(=O)=O`, the inhibition is -3.04%.

Regarding `Cc1c(C2=CCN(S(=O)(=O)c3ccc(Cl)cc3)CC2)c2ccccc2n1C`, the inhibition is -207%.

Take `COc1cc(S(=O)(=O)N2CCOCC2)ccc1NC(=O)COc1ccc(N(C)S(=O)(=O)c2ccc(C)cc2)cc1`: the inhibition is -8.3%.

Consider `Cc1cc(C)c(C)c(S(=O)(=O)N2CCN(C(=O)c3ccc4c(=O)n5c(nc4c3)CCC5)CC2)c1C`, for which the inhibition is 20.1%.

For the compound `O=C(NC(Cc1c[nH]c2ccccc12)C(=O)N/N=C/c1ccc(Br)cc1)c1cccs1` (stereo not drawn), the inhibition was -5.72%.

Take `CCC(C)c1ccc(NC(=S)NCc2ccccn2)cc1` (stereo not drawn): the inhibition was 3.21%.

As to `COc1ccc(N(CC(=O)N/N=C/c2cccc3c2OCCO3)S(=O)(=O)c2ccc(NC(C)=O)cc2)cc1`, the inhibition is 38.9% (active).

Consider `Oc1ccc(/C=N/N(Cc2ccccc2)c2ccccc2)cc1`, for which the inhibition was 13.8%.

`CC1(C)CC(=O)C2=C(C1)Nc1cc(C(=O)c3ccccc3)ccc1NC2c1ccccn1` (stereo not drawn): the inhibition was 24.5%.

As to `O=C(N/N=C/c1ccoc1)c1ccc(Cl)cc1Cl`, the inhibition is 1.29%.

As for `COc1ccc(/C=C(/NC(=O)c2ccccc2)C(=O)Nc2cccc(C(=O)O)c2)cc1`, the inhibition was -5.87%.

In the case of `COc1ccc(Br)cc1/C=N/Nc1ccc(S(=O)(=O)Nc2ccccc2C(=O)O)cc1[N+](=O)[O-]`, the inhibition is -8.62%.

On to `CC(C)Cc1nc(Cl)c(C#N)c2c1CCC2`, for which the inhibition was -5.13%.

For the compound `CC1Cc2ccccc2N1CC(=O)Nc1ccc2c(c1)OC(F)(F)O2` (stereo not drawn), the inhibition was -5.99%.

As for `CCOc1ccc2nc(NCCNC(=O)C(C)(C)C)c(C)cc2c1`, the inhibition is 42.5% (active).

For `Cc1noc(C)c1C(=O)OCC(=O)/C=C1\N(C)c2ccccc2C1(C)C`, the inhibition was 43.7% (active).

Regarding `O=C(COc1ccccc1Cl)N1N=C(c2cccs2)CC1c1ccco1` (stereo not drawn), the inhibition was 39.1% (active).

As for `Cc1ccc(CN(Cc2cccnc2)C(=S)Nc2cccc(Cl)c2C)cc1`, the inhibition was 1.43%.

For the compound `NS(=O)(=O)c1ccc2nc(NC(=O)CS(=O)(=O)c3ccc(F)cc3)sc2c1`, the inhibition was 1.17%.

With `COc1ccc(C(=O)COC(=O)c2c(C)noc2C)cc1Cl`, the inhibition was -4.13%.

Turning to `CCOc1ccc(C2c3[nH]c4ccccc4c3CCN2Cc2cn(CC)nc2C)cc1` (stereo not drawn), the inhibition is 22.4%.

Consider `COc1ccc(Nc2ncc(C(=O)N3CCN(c4ccccc4OC)CC3)c3ccccc23)cc1`, for which the inhibition is 48.4% (active).

Regarding `Cc1cc(C)c(-c2c(O)c3ccccc3n(C)c2=O)c(C)c1`, the inhibition was 43.4% (active).

For `O=C(c1ccc(Cl)s1)N(Cc1nnc(-c2ccccc2Cl)o1)C1CC1`, the inhibition is 12.9%.

In the case of `CCN1C(=O)/C(=C\N2CCOCC2)SC1=S`, the inhibition is -15.3%.

Consider `Cc1ccc(O)c(NC(=O)c2cc(-c3ccco3)on2)c1`, for which the inhibition is 5.21%.

As to `O=C(CN1CCN(c2ccccc2O)CC1)NC(=O)NCc1ccccc1`, the inhibition was 1.32%.

For the compound `COC(=O)C1(O)CC(C(C)C)=NN1C(=O)c1ccc(Cl)cc1` (stereo not drawn), the inhibition is 10.8%.

`CN(CC(=O)Nc1ccc(F)c(F)c1F)C(=O)C1CC(=O)N(C2CCCC2)C1` (stereo not drawn): the inhibition is 1.3%.

Turning to `CCCCc1cc2c(s1)CCCC/C2=N/O`, the inhibition is -11.4%.

As for `COc1ccc(/C=C(\C#N)c2c[nH]c3ccccc23)cc1`, the inhibition is 44.5% (active).

Turning to `O=C(NC(=S)Nc1ccc(Cl)c(C(=O)O)c1)c1cncc(Br)c1`, the inhibition was -4.06%.

In the case of `CCN(CCNC(=O)C1=C(C)C(=O)OC12CCC(C)CC2)c1ccccc1` (stereo not drawn), the inhibition is 0.38%.

Turning to `NC(=O)C1(N2CCCCC2)CCN(C(=O)c2ccc(C#Cc3ccccc3)o2)CC1`, the inhibition is -13.2%.

For `CCOc1cc(C2C(C(=O)OC)=CN(C3CCCC3)C=C2C(=O)OC)cc(Br)c1O`, the inhibition is -306%.

As for `O=C(NNc1c2ccccc2nc2ccccc12)c1cc2ccccc2cc1O`, the inhibition is -10.9%.

Regarding `COc1cc(C2/C(=C(\O)c3ccc4c(c3)CC(C)O4)C(=O)C(=O)N2c2nnc(C)s2)cc(OC)c1OC` (stereo not drawn), the inhibition was -20.5%.

As to `N#Cc1cccc(OC(=O)c2ccc3c(=O)n4c(nc3c2)CCC4)c1`, the inhibition is -4.93%.

As for `CCC(C)(C(=O)NC1CCCC1)N(C(=O)CNC(C)=O)c1ccc(C)cc1` (stereo not drawn), the inhibition was -5.51%.

On to `CN(C(=O)COC(=O)c1cc(-c2ccco2)nc2ccccc12)C1CCS(=O)(=O)C1` (stereo not drawn), for which the inhibition is -19.8%.

Consider `CC(C)(C)NS(=O)(=O)CC12CCC(CC1=O)C2(C)C` (stereo not drawn), for which the inhibition was 4.11%.

In the case of `C=CCn1c(COc2cccc3cccnc23)nnc1SCC(=O)OC`, the inhibition was 46.5% (active).

Regarding `CCN(CC(=O)Nc1c(F)cccc1F)C(=O)c1ccc(-c2ccc(C(C)=O)cc2)o1`, the inhibition is 71.9% (active).

On to `C=CCC(CC=C)(C(N)=O)c1ccccc1`, for which the inhibition is -5.36%.

For the compound `CC(Oc1ccc(F)cc1)C(=O)Nc1ccccc1C(=O)NC1CC1` (stereo not drawn), the inhibition was 4.37%.

As to `CS(=O)(=O)c1ccc2nc(NC(=O)c3ccc(Cl)nc3)sc2c1`, the inhibition is 65.7% (active).

Take `O=C(NCc1cccc(Cl)c1)C1CCC(=O)N(C2CC2)C1` (stereo not drawn): the inhibition was -4.68%.

`COC(=O)c1ccc2nc(-c3ccc(Cl)cc3)c(Cc3cccc(F)c3)n2c1`: the inhibition was 25.5%.

Regarding `Cc1ncc(CO)c(/C=N/NC(=O)c2cccc(S(=O)(=O)N3CCCC3)c2)c1O`, the inhibition is 47.2% (active).

In the case of `COCCNC(=S)N1CCN(C)CC1`, the inhibition is 2.77%.

As for `CC(=O)Oc1c(C(=O)c2nnc(C)o2)c(=O)n(Cc2ccccc2)c2ccccc12`, the inhibition was 40% (active).

As to `Cc1cc(=O)[nH]c(Nc2cccc(Br)c2)n1`, the inhibition was -6.28%.

With `CCN(CC)CCCN1C(=O)C(=O)/C(=C(/O)c2c(C)nc3ccccn23)C1c1ccc(C)o1` (stereo not drawn), the inhibition is -7.73%.

With `CCOc1ccc(NC(=O)c2ccc(CSc3nnnn3C)cc2)cc1`, the inhibition was 1.1%.

In the case of `COc1ccc(-c2c(C#Cc3ccsc3)c3cc(-c4ccc(CN5CCOCC5)cc4)ccc3n2C)cc1`, the inhibition was 22.8%.

Take `CCOc1ccc2[nH]c(C(=O)N/N=C/c3cccc(OC)c3OC)cc2c1`: the inhibition was 45.1% (active).

Take `O=C(CSc1ccc(/C=N/NC(=O)c2cccc(F)c2)o1)Nc1ccccc1`: the inhibition is -3.46%.

In the case of `COc1ccc(C2C(C#N)=C(N)N(c3ncn[nH]3)C3=C2C(=O)CCC3)cc1` (stereo not drawn), the inhibition is -6.24%.

Regarding `COc1ccc2c(c1)C(C)=CC(C)(C)N2C(=O)CNCc1ccc2c(c1)OCO2`, the inhibition is -2.09%.

Turning to `COc1ccc2oc(C(=O)N(CC(C)C)C3CCS(=O)(=O)C3)c(C)c2c1` (stereo not drawn), the inhibition is 2.83%.

For `CCOc1ccc(C2c3[nH]c4ccccc4c3CCN2Cc2cccn2-c2ncccn2)cc1` (stereo not drawn), the inhibition is 16.1%.

In the case of `COc1ccc(NC(=O)C2=NNC(=O)CC2)cc1S(=O)(=O)N1CCCCC1`, the inhibition is -1.74%.

Turning to `COc1ccc2c(c1OC)C(=O)N(c1ncn[nH]1)C2`, the inhibition is 39.8% (active).

Take `CCOC(=O)N1CCC(NC(=O)CN2C(=O)COc3ccc(C(C)(C)C)cc32)CC1`: the inhibition was -0.68%.

In the case of `CN(C)CC/C=C1\c2ccccc2CSc2ccccc21`, the inhibition was 6.08%.

On to `CN(Cc1ccccc1)C(=O)CCC1CCN(C(=O)c2ccco2)CC1`, for which the inhibition was 6.05%.

Take `CC(C)c1ccc2oc(=O)cc(CN3CCN(Cc4ccccc4)CC3)c2c1`: the inhibition was 8.04%.

With `COc1cccc(C2CC(c3cccs3)=NN2C(=O)CSC2=NCCS2)c1OC` (stereo not drawn), the inhibition is 47.3% (active).

As to `COC(=O)C1=CN(C)C=C(C(=O)OC)C1c1ccc(Cl)cc1Cl`, the inhibition is 42.5% (active).

`OC(COCc1ccco1)CN1CCN(c2ccccc2)CC1` (stereo not drawn): the inhibition is -1.36%.

On to `CN(C)c1nc(N)nc(CSc2nnnn2-c2cccc3ccccc23)n1`, for which the inhibition is -6.09%.

As to `O=C(c1cc2ccccc2s1)N1CCN(c2ccccn2)CC1`, the inhibition is -7.27%.

With `COc1ccc2[nH]c(C(=O)N/N=C/c3cc(OC)c(OC)c(OC)c3)cc2c1`, the inhibition is 59.3% (active).

Take `CCOC(=O)[C@]12CCC=C1N(Cc1ccco1)C(=O)[C@H](CC(=O)NCc1cccc(C(F)(F)F)c1)C2`: the inhibition is 5.67%.

`COc1ccc(CNC(=O)[C@@H]2CC=C[C@@H]3CCN(C4CC4)C(=O)[C@@H]32)cc1`: the inhibition was 4.74%.

Turning to `CCN(/N=C/c1ccccc1)c1cc(=O)n(C)c(=O)[nH]1`, the inhibition is 14.3%.

Take `CCOC(=O)C1CCCN(C(=O)C2CCN(S(=O)(=O)c3ccc(Cl)c(C(F)(F)F)c3)CC2)C1` (stereo not drawn): the inhibition was -19.5%.

As to `CC(C)Cn1cnc2c1c(=O)n(CC(=O)NN)c(=O)n2Cc1ccccc1`, the inhibition was 3.73%.

Turning to `CCOC(=O)C1(Cc2ccccc2C)CCCN(C(=O)CCc2c(C)noc2C)C1` (stereo not drawn), the inhibition was 3.81%.

As to `CC(C(=O)NC1CCCCC1)N1C(=O)c2cccc3cccc1c23` (stereo not drawn), the inhibition is 39.6% (active).

In the case of `CC(=O)NC1CCN(CC(=O)Nc2nccs2)CC1`, the inhibition is -3.21%.

On to `CCOC(=O)c1cc(C(=O)Nc2ccc(S(=O)(=O)Nc3ccc(OC)cc3)cc2)nn1C`, for which the inhibition was -1.03%.

With `CCCn1nc(NS(=O)(=O)c2ccc(F)cc2)c2cc3ccccc3nc21`, the inhibition was -5.34%.

`O=C(Cn1cc(/C=N/NC(=O)c2cccc(C(F)(F)F)c2)c2ccccc21)Nc1ccc(F)cc1`: the inhibition was 44% (active).

Regarding `C[C@H](O)[C@@H]1C(=O)N2CCc3c([nH]c4ccccc34)[C@@H]2C[C@@H]1N(C)C(=O)Nc1ccc(F)cc1`, the inhibition is 50.2% (active).
